High-throughput results (PubChem BioAssay)
Sampled rows, rich in hits. Any-hit rate of the full collection: about 4.7%.
ATXN2 expr inh: inhibitors of ATXN2 expression; Potency, µM (titrated, usually from 57 µM), for the others: top-dose activity change, negative = inhibition, usual class: inhibitors; AID 1745845; HEK-293 ATXN2-luciferase reporter, luminescence, 24 h; 360,000 compounds, 0.72% hits; note: potency is the fitted concentration of half-maximal effect; % is set by controls: 0 for no effect and ±100 for the full control effect; nearly all actives have a fitted effect of over 55% in size
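qHTS (up to 57 uM final) was run with 24 h compound exposure of reporter cells at 37 °C. Each well was multiplexed: SteadyGlo luminescence measured ATXN2-luciferase expression after a fluorogenic Gly-Phe-AFC viability readout (25 uM final).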
HepG2 viability: kills HepG2 cells in TGF-b inhibitor counter-screen | Potency, µM (top dose mostly 46.1 µM), without a hit: top-dose activity change, negative = cytotoxicity, actives largely listed as cytotoxic | 410,000 compounds, 0.76% hits | HepG2 CAGA-GFP viability, ATP luminescence, 18 h | AID 588856; note: potency is the fitted concentration of half-maximal effect
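HepG2 CAGA-GFP cells (1000/well, DMEM with 1% FBS) received compound, then TGF-beta at 500 pg/mL final, and were incubated 18 hours at 37 degrees C. Viability was read by CellTiter-Glo luminescence. Media-only wells were set as complete cell-killing and DMSO as no toxicity.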
S2 tox: viability counter-screen for ATXN expression inhibitors. S2 cells (HEK-293 line with an ATXN2-luciferase reporter) viability, CellTiter-Fluor protease fluorescence, 24 h. Potency, µM (series often up to 56.7 µM), usual class: cytotoxic. 400,000 compounds, 0.49% hits. AID 651635; note: potency is the fitted concentration of half-maximal effect; nearly all actives have a fitted effect of over 40% in size
DRD3 agonist: agonists of human D3 dopamine receptor | P35462 | D3R DiscoveRx beta-arrestin cells, luminescence, 90 min | max activation, % | 410,000 compounds, 0.58% hits | AID 652048; in the data active = max activation above about 30%; note: 0% is about no effect
Target sequence (P35462 whole entry, looked up): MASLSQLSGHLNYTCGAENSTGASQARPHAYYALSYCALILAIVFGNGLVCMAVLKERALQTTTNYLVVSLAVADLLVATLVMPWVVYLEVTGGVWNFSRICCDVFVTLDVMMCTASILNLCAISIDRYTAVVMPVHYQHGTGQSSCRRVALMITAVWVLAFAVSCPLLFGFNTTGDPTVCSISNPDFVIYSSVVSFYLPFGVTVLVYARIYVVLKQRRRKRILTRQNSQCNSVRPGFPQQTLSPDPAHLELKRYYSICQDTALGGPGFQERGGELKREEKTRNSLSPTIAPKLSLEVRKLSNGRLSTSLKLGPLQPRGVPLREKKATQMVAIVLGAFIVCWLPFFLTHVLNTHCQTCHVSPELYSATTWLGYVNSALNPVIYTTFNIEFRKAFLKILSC
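Cells at 1500/well, incubated overnight, then treated with pinned compounds (dopamine as control) for 90 min at 37 degrees C. DiscoveRx reagent added for 30 - 60 minutes at room temperature; luminescence read.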
DRD3 antagonist: blocks the human D3 dopamine receptor. P35462. D3R cells, DiscoveRx beta-arrestin luminescence, antagonist mode; hits give low values. 360,000 compounds, 2.5% hits. max response, negative = inhibition, %. AID 652054; in the data active = max response below about -50%; inconclusive = no clear call, values can overlap the other calls; note: % is set by controls: 0 for no effect and ±100 for the full control effect
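Cells plated overnight at 1500 cells/well, then exposed to library compounds with dopamine controls for 90 minutes at 37 degrees C. DiscoveRx reagent added for 30–60 minutes at room temperature; luminescence read, quantitative HTS format.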
TGFb inhibitor: TGF-b pathway inhibition; 410,000 compounds, 1.2% hits; Potency, µM (series often up to 46.1 µM), for inactives: at the top dose activity, negative = inhibition, actives largely listed as inhibitors; HepG2 CAGA-GFP TGF-b/SMAD3 reporter, GFP fluorescence, 18 h; TGF-beta stimulated, 500 pg/mL final; note: potency is the fitted concentration of half-maximal effect; % is set by controls: 0 for no effect and ±100 for the full control effect; nearly all actives have a fitted effect of over 65% in size
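First, reporter cells (HEPG2 CAGA-GFP) rested 2 h at 37 degrees C. Next, compounds were pinned in and TGF-beta added to 500 pg/mL final. After 18 h, GFP was imaged per cell and summed per well.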
* hit, by the source's call; i = inactive; ? = inconclusive; · = no result shown; [ ] = dose if it differs, or a comment. Unless noted, calls come from the whole dose curve; as a rule, active = well fitted curve in the direction sought with a large enough effect; inconclusive = small, poorly fitted or top-dose-only effect, or another doubt; inactive = no such curve, though single readings can be large; an effect the other way counts as inactive or inconclusive.

SMILES	ATXN2 expr inh	HepG2 viability	S2 tox	DRD3 agonist	DRD3 antagonist	TGFb inhibitor
Cn1c(SCc2cccc(F)c2)nc2c([nH]c3ccccc32)c1=O	·	-17%	·	6	·	-9%
COc1ccccc1N1CCN(CC(O)COc2ccc3c(c2)CCC3)CC1 (configuration not stated)	-14%	-25%	i	-5	-67*	1%
CCOc1ccc2nc(N3CCCC(C(=O)N4CCN(CC)CC4)C3)sc2c1 (configuration not stated)	15%	-5%	i	-2	-65*	5%
CC(=O)N[C@@H](CO)C(=O)N[C@@H](CC(=O)O)C(=O)N[C@@H](CCCCN)C(=O)N1CCC[C@H]1C(=O)O	3%	·	i	·	·	·
OC(CNC1CCCCCC1)COc1cccc2ccccc12 (configuration not stated)	?	-97%	?	-20	-75*	?
Cc1cccc(C(=O)N(Cc2ccco2)Cc2ccccc2F)c1	·	-34%	·	-11	·	?
COc1ccc(Cl)cc1CNCCSc1nnnn1-c1ccccc1	-20%	-42%	?	-26	·	-29%
c1ccc2sc(N3CCCCC3)nc2c1	48%	-21%	i	13	1	8%
CS(=O)(=O)c1ccc(C(=O)OCC(=O)Nc2cc(C(F)(F)F)ccc2Cl)cc1[N+](=O)[O-]	·	-90%	·	·	·	8.9µM*
COc1ccc2[nH]c(C)c(CCNS(=O)(=O)c3cc(F)ccc3OC)c2c1	-3%	-25%	i	12	·	-22%
CCc1nc2c(OCCn3cccc3)cccn2c1N(C=O)Cc1ccccc1	-2%	-21%	i	45*	-13	-3%
O=C(CCN1C(=O)C2C3C=CC(C4CC34)C2C1=O)Oc1cccc2cccnc12 (configuration not stated)	?	6.3µM*	i	-52	-68*	5µM*
Cc1ccc2nc3c(cc(C#N)c(=O)n3-c3nnc(SCc4ccc(F)cc4)s3)c(=O)n2c1	15%	0%	i	-1	·	2%
Cc1ccc(OCC(=O)Nc2ccc3c(c2)nc(CCNC(=O)c2ccco2)n3C)cc1	·	-3%	·	-16	·	-24%
COC(=O)c1ccc(C(=O)NCC2Cc3cccc(-c4ccc(C(=O)OC)cn4)c3O2)cc1 (configuration not stated)	·	·	i	·	·	·
CCc1ccc(NC(=O)CN2C(=O)CCSc3ccccc32)cc1	1%	-12%	i	1	·	5%
CCOC(=O)c1[nH]c(C)c(CCC(=O)NCc2ccc(CC)cc2)c1C	5%	-16%	i	-24	·	-21%
Cc1ncsc1CCC(=O)N1CCCC(c2nc(-c3ccncc3)ncc2-c2ccccc2)C1 (configuration not stated)	·	·	i	·	·	·
CC(C)CCN1C(Nc2ccccc2)=NC[C@@H]1CC(C)C	-11%	-18%	i	-1	18	-17%
CC(=O)Nc1ccc([N+](=O)[O-])cn1	5%	6%	i	-8	-53*	0%
CC(C)CC(NC(=O)C1CCCN1C(=O)OC(C)(C)C)C(=O)NCC(N)=O (configuration not stated)	-15%	16%	i	5	-58*	9%
COc1ccc(NC2=Nc3ccccc3CC2)cc1	-9%	-6%	i	-34	-56*	-1%
O=C1NC(=O)[C@@H](c2cn3c4c(cccc24)CCC3)[C@H]1c1c[nH]c2ccccc12	-21%	·	·	·	·	·
CC(C)C[C@@H](CO)N(Cc1ccccc1)S(=O)(=O)N(Cc1ccccc1)[C@@H](CO)CC(C)C	?	16µM*	?	-16	123	10µM*
O=C(C[C@@H]1CC[C@@H]2[C@H](COC[C@H](O)CN2CCC(F)(F)F)O1)NCc1ccc2c(c1)OCO2	·	·	·	6	0	·
SMILES	ATXN2 expr inh	HepG2 viability	S2 tox	DRD3 agonist	DRD3 antagonist	TGFb inhibitor
CC1=NN(C(N)=S)C(=O)C1N=Nc1ccc(F)cc1 (configuration not stated)	·	20%	?	-3	-3	1%
Cc1cc2ccccc2c[n+]1C1CCCCC1	·	-35%	·	·	·	?
CCOC(=O)C1CCCN(C(=O)c2cc3c(C)nc4ccccc4c3o2)C1 (configuration not stated)	-16%	2%	i	38*	39	-3%
N#Cc1cccc2c1-c1ccccc1/C2=N/NC(N)=S	-37%	7.1µM*	?	5	-14	5µM*
Cc1ccc(N=C2SC(C(=O)Nc3ccc(OC(F)(F)F)cc3)C(N)=C2C(=O)Nc2c(C)cc(C)cc2C)cc1 (configuration not stated)	?	11µM*	·	13	-17	7.1µM*
COc1ccc(OC)c(Nc2nc(NCCCN(C)C)nc(N)c2[N+](=O)[O-])c1	?	16µM*	i	3	-10	?
COc1ccccc1C(=O)NCC(c1cccs1)N1CCc2ccccc21 (configuration not stated)	5%	-4%	i	-14	-53*	-23%
O=[N+]([O-])c1ccc(O)c(/C=N/n2c(-c3ccccc3)n[nH]c2=S)c1	-7%	-18%	i	-5	?	-7%
CC(C(=O)c1ccccc1)[n+]1ccc(Cl)c2ccc(Cl)cc21 (configuration not stated)	·	-8%	·	·	·	-6%
Cc1cn2c(=O)cc(COc3cccc(NC(=O)c4ccccc4Cl)c3)nc2s1	-2%	5%	i	-6	·	-9%
CCOC(=O)C1(CCOc2ccccc2)CCN(Cc2cccc(F)c2)CC1	-74%	-1%	?	-27	-53*	?
O=C(c1ccccc1)N1CCN(CC2CC=CCC2)CC1 (configuration not stated)	0%	5%	i	-4	-60*	10%
CCOc1ccc(N=C(C)Nc2ccc(OCC)cc2)cc1	·	·	i	-8	·	·
CCn1c2ccccc2c2cc(CN3CCN(Cc4ccc(Br)cc4)CC3)ccc21	·	11µM*	·	-45	·	?
CC1CCN(CCc2nc3cc(NS(=O)(=O)c4ccccc4)ccc3n2C)CC1	52%	-1%	i	-4	-75*	?
O=C(CSc1nc(-c2cccc(Cl)c2)nc2cc(=O)[nH]n12)Nc1ccccc1	-19%	-31%	i	-24	·	-6%
COc1ccc(N2CCN(CC(O)COc3ccccc3[N+](=O)[O-])CC2)cc1 (configuration not stated)	-10%[11.3 µM]	7%	i	-12	-54*	-13%
COc1cc2c(cc1OC)C(c1cc(Br)ccc1F)N(C(=O)CCl)CC2 (configuration not stated)	·	-106%	?	-2	-87*	?
COc1ccc(C2C=C3CNS(=O)(=O)C3CC2OC(=O)c2ccc(C(F)(F)F)cc2)cc1 (configuration not stated)	·	-88%	·	·	·	14µM*
COc1ccccc1[C@H]1C(c2cccc(Cl)c2)=NN(c2ccccc2)[C@@H]1CO	?	13µM*	·	0	24	13µM*
Cc1cccc(C)c1NC(=O)C(c1ccncc1)n1c(=O)c(-c2cc3ccccc3[nH]2)nc2ccccc21 (configuration not stated)	·	·	·	14	18	·
